44 sequences from PMC7819943, “Rice protein-binding microarrays: a tool to detect cis-acting elements near promoter regions in rice” can be followed below.

The full ranking holds about 68,000 sequences; the median of “fluorescence intensity (a.u.)” is about 9,100, and the highest 2% start at about 16,000. The sample as a whole holds a higher share of the highest values than the screen did.

The target of this test is OsWRKY34 (Oryza sativa, UniProt Q0JBA9 1-250). The test can be described thus: protein-binding microarray (RPBM); PBS, 2% BSA, 51.3 ng/ul salmon testes DNA, 50 uM zinc acetate, 200 nM TF, 25 C, 1 h; high values mean tight binding. Particulars: protein: recombinant; tags: N-terminal polyhistidine and DsRed monomer fusion (pET32a); label: CyDye5-dUTP incorporated in the synthesized complementary strand; 3' TTTTT single-stranded linker to array surface; dsDNA, one strand shown. In short, it runs like this: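 Transcription factors were each fused at the N-terminus to a polyhistidine tag plus DsRed and expressed in E. coli BL21-CodonPlus before Ni–NTA purification. Binding to a double-stranded custom Agilent array was carried out with 200 nM protein at 25 °C for 1 h in PBS, 2% BSA, salmon testes DNA and 50 µM zinc acetate. The binding signal is per-feature fluorescence intensity, in arbitrary units, on an Axon 4000B scanner.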
Chain of OsWRKY34 (Q0JBA9 entry or part of it): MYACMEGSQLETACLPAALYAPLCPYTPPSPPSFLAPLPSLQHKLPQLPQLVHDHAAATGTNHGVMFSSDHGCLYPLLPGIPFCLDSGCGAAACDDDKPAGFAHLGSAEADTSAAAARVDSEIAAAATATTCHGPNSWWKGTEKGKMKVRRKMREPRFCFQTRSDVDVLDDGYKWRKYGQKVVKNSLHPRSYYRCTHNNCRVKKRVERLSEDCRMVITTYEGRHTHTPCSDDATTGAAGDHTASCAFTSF
In the case of “AAGGATATAAGGGTGGTTGAGGGGTAGAATAGGAAGAAATCGGAGTCACCTAGTGCAG”, the binding signal is 9360 fluorescence intensity (a.u.).

As for “TTCTTGGCCCGCTAACTCATGATGGTTTTATCCAGATCGTCGGAGTCACCTAGTGCAG”, the binding signal was 9880 fluorescence intensity (a.u.).

Take “TTGGGGTCGAGATATCCGGTTTTGTGGTTTAGGGTCATGTCGGAGTCACCTAGTGCAG”: the binding signal was 9090 fluorescence intensity (a.u.).

“TTTTAAGTATAATTTCTCTATAATTTGACAATGTGGTGCTCGGAGTCACCTAGTGCAG”: the binding signal was 8550 fluorescence intensity (a.u.).

With “AACTCTGGCACGATTTTTTTTATTGCAGTTTTCGTCGGATCGGAGTCACCTAGTGCAG”, the binding signal is 11400 fluorescence intensity (a.u.).

On to “GTGTTTTGCAAGGTTGTTTCTTTACCTTATCTATATACATCGGAGTCACCTAGTGCAG”, for which the binding signal was 9790 fluorescence intensity (a.u.).

With “TCGAGCTGGGTGGGGTTTTTATATGGGAGGAGAGGCCGCGCGGAGTCACCTAGTGCAG”, the binding signal was 16800 fluorescence intensity (a.u.).

Take “TTTGGATTGGGTTTGGTGGTTGGGTGGGAGGGAGGGAGCTCGGAGTCACCTAGTGCAG”: the binding signal is 28600 fluorescence intensity (a.u.).

With “AAACGCTGTGGTGGGTGGTGGTGCGGATGGGGAGGTGTGGCGGAGTCACCTAGTGCAG”, the binding signal is 14100 fluorescence intensity (a.u.).

In the case of “CTGGTCGTCGCTGCTCCGCGTGCCGGTCGGGGTGGGTGGGCGGAGTCACCTAGTGCAG”, the binding signal was 20100 fluorescence intensity (a.u.).

On to “CATCGCCCACGCCAATGTCGTCGCCGACGTCTCGCTGCCGCGGAGTCACCTAGTGCAG”, for which the binding signal is 8820 fluorescence intensity (a.u.).

Consider “TGCACCTGTTTGGCTTAGTACCAGTGCGCTACTGGTTTCACGGAGTCACCTAGTGCAG”, for which the binding signal was 9680 fluorescence intensity (a.u.).

As to “GGCGGTATCGACGAAGAATCTCGGGGCGGTGGGGAGGTTTCGGAGTCACCTAGTGCAG”, the binding signal is 17700 fluorescence intensity (a.u.).

With “GCAGAGAGAGGGGAGGAGGGTGGGTGGCGGCGGCGGCTAGCGGAGTCACCTAGTGCAG”, the binding signal is 14400 fluorescence intensity (a.u.).

With “CTGGACGCGGTCCTGCACGACACATGCATCATCTCCTCAACGGAGTCACCTAGTGCAG”, the binding signal is 8570 fluorescence intensity (a.u.).

In the case of “TATATTTTCTTCTTCGTCACGATCGATGGGATTTTTATTTCGGAGTCACCTAGTGCAG”, the binding signal was 9040 fluorescence intensity (a.u.).

In the case of “AATTTTCCGTTTCTCCTTTTCTTGCTTTGTTTTTTCCTTGCGGAGTCACCTAGTGCAG”, the binding signal is 15200 fluorescence intensity (a.u.).

On to “GACCTGAAGTTCTCGTTGTGTTGGCCTGCGTTTTTATCTGCGGAGTCACCTAGTGCAG”, for which the binding signal is 16800 fluorescence intensity (a.u.).

As for “GGCCTAATTATTGCCTTAATTTTTCTCTTTGGTTTTCTCACGGAGTCACCTAGTGCAG”, the binding signal was 9070 fluorescence intensity (a.u.).

For “TTATCACAGATTCACAGTCCTTTGCCTTCATAAACACCTCCGGAGTCACCTAGTGCAG”, the binding signal is 65500 fluorescence intensity (a.u.).

Regarding “CGTCTCGTGTCTTCTCGTCTCGACCCATCCATCCATCCCACGGAGTCACCTAGTGCAG”, the binding signal was 8570 fluorescence intensity (a.u.).

For “GCTACTATCAAGTCATAAGCTTACTACCAAGTTATAGCACCGGAGTCACCTAGTGCAG”, the binding signal was 8320 fluorescence intensity (a.u.).

In the case of “TCATCTCATCTCTCTCGTTTTTATATGCACGTTTTTCAAACGGAGTCACCTAGTGCAG”, the binding signal was 9530 fluorescence intensity (a.u.).

As to “CGGTGGACTGGTGGTTTTTGCGGGGTTGCAGAATTTGGTGCGGAGTCACCTAGTGCAG”, the binding signal was 9390 fluorescence intensity (a.u.).

For “TGTACAGTTGGTTCTTTTCTTTTTTTTTTTCAGTTGAGTCCGGAGTCACCTAGTGCAG”, the binding signal was 9330 fluorescence intensity (a.u.).

As for “ATAGGTAGATTGTTGGTGATGCTCTAAGGGTGGGTTTTGACGGAGTCACCTAGTGCAG”, the binding signal is 13400 fluorescence intensity (a.u.).

On to “CTCTCCTCCCTATTCTTTTCCTTTCCTCTCCTTTCCTTTCCGGAGTCACCTAGTGCAG”, for which the binding signal is 8870 fluorescence intensity (a.u.).

“CGACTTTGTTTTACCATTGTTTTTTTTGTCTTGTTTTAGTCGGAGTCACCTAGTGCAG”: the binding signal was 10600 fluorescence intensity (a.u.).

In the case of “TTCTTTTCTTTTTTTCTTTGCGGGGATTTCATATAGGATTCGGAGTCACCTAGTGCAG”, the binding signal was 8510 fluorescence intensity (a.u.).

Take “CTCCCTTCGTTTCGAAATGTTTGACGCCGTTGACTTTTTACGGAGTCACCTAGTGCAG”: the binding signal was 22800 fluorescence intensity (a.u.).

For “ACATAACCCCGTCATCTCGGCGACCCTCTCTCGTGGTCGCCGGAGTCACCTAGTGCAG”, the binding signal is 8540 fluorescence intensity (a.u.).

Regarding “ACCACCACCACCACCGCCCGCCAAGCGCGGCCCGCCCGACCGGAGTCACCTAGTGCAG”, the binding signal was 8720 fluorescence intensity (a.u.).

Regarding “AGATTGTGGTGGGTGTTGATTGTGGTGATCTTGTCCCCTCCGGAGTCACCTAGTGCAG”, the binding signal was 13000 fluorescence intensity (a.u.).

In the case of “CGTGCATCCGCTGCGCTGTGCTGCCATTTCTCTTCAGCTTCGGAGTCACCTAGTGCAG”, the binding signal was 10600 fluorescence intensity (a.u.).

“GTAGGAAAGTTTGTTTGTGTGTGTAGAAAAGTTTTGATGTCGGAGTCACCTAGTGCAG”: the binding signal was 21000 fluorescence intensity (a.u.).

Take “TTGGCGCGCGGTTGGTGGGGCGGTGGTGGTGGTGGTGCCTCGGAGTCACCTAGTGCAG”: the binding signal is 17400 fluorescence intensity (a.u.).

Take “TTTCTTTTTCTTGGTTTTTTTTTGTCTTTTCTTCTTTTTCCGGAGTCACCTAGTGCAG”: the binding signal is 18200 fluorescence intensity (a.u.).

Turning to “AATTCATTTGTCTTGGTACGCTGTTGGGGCGTAATAGGGGCGGAGTCACCTAGTGCAG”, the binding signal was 13200 fluorescence intensity (a.u.).

Regarding “GTTGTATAGGTTGGTTTTTTATGTATGACGCCGTTGACTTCGGAGTCACCTAGTGCAG”, the binding signal was 17100 fluorescence intensity (a.u.).

Consider “TTCGAGCACATCTACTTCGCGCTCCCAAACTCCGTGGTGTCGGAGTCACCTAGTGCAG”, for which the binding signal is 8080 fluorescence intensity (a.u.).

As to “GGACCATCTCCGCCGCCGCCGCTGCCATCACTTCGTCCTCCGGAGTCACCTAGTGCAG”, the binding signal was 17600 fluorescence intensity (a.u.).

Take “TTCTCACATGTTTGACCATTCGTCTTATTAAAAATTTTATCGGAGTCACCTAGTGCAG”: the binding signal was 11100 fluorescence intensity (a.u.).

Consider “CACCACCGTGCACTTCACAATTCACACTACTCCTTCAGATCGGAGTCACCTAGTGCAG”, for which the binding signal was 8340 fluorescence intensity (a.u.).

Consider “GGTGTTGGGTGTTTGTTCGTTGGTTCCGCTGCTGCTGTTGCGGAGTCACCTAGTGCAG”, for which the binding signal is 8180 fluorescence intensity (a.u.).
